Most compounds without a hit are left out; they make up all but 0.5% or so of the library.
E coli growth-1 = E. coli growth inhibition | Escherichia coli growth, OD600, 23 h; stronger effect = lower value | hit rate 0.21% among 330,000 | AID 1053175 | OD600 absorbance (no concentration beside the values);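 active = OD600 absorbance below the run mean of sample wells minus 3.6 SD, in any replicate, cut at about 0.56 in these data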
AddAB inh = less growth of phage-infected E. coli with AddAB; E. coli expressing H. pylori AddAB, absorbance growth; hit rate 0.29% among 330,000; inhibition, % at 11.9 µM; AID 435030; in the data active = inhibition above about 12%;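 note: 0% = vehicle wells of infected cells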
phage Ecoli inh = E. coli growth loss with phage present; growth absorbance; inhibition, % at 11.9 µM; hit rate 0.26% among 360,000; in the data active = inhibition above about 11%
Tat export inh = inhibitors of E. coli Tat protein transport | inhibition, % at 10 µM | E. coli MC4100 TorA-mCherry Tat export, fluorescence | hit rate 0.036% among 340,000;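 active = mean replicate inhibition at least 50% and at least half of replicates individually reaching 50%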;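 note: exported cargo escapes ClpAP degradation while cytoplasmic cargo is degraded and loses fluorescence; 0% = median of neutral control wells and 100% = median of NaSCN control wells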
E coli growth-2 = bacterial growth inhibition, counter-screen for AddAB inhibitors | E. coli V3065 growth, OD600 absorbance, 18 h | inhibition, % at 11.9 µM | hit rate 0.27% among 330,000;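 active = inhibition above the campaign's mean inhibition across all tested compounds plus 3 SD, cut at about 9.9% in these data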;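 note: uninfected addAB+ strain grown without phage in ampicillin broth; 0% = DMSO wells and 100% = ciprofloxacin 0.95 µg/ml wells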
AddAB confirm = growth loss of T4-infected E. coli expressing H. pylori AddAB, confirmed; E. coli V3065 expressing H. pylori AddAB, T4 phage, OD; T4 phage with gene 2 nonsense mutations; shares compounds with AddAB inh; hit rate 64% among 880; inhibition, % at 11.9 µM;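 active = mean inhibition above a set limit taken from the earlier primary screen, cut at about 13% in these data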;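 note: higher means less bacterial growth since AddAB block lets phage replicate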
RecBCD counter = counter-screen: growth loss of RecBCD+ E. coli with mutant T4 phage; shares compounds with AddAB inh; E. coli V66 + mutant T4 phage, OD growth; inhibition, % at 11.9 µM; hit rate 73% among 880;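 active = mean inhibition above the mean of solvent-only control wells plus 3 SD, cut at about 4% in these data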;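 note: optical density read after an 18 h incubation at 37 °C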
bact viab count = counter-screen: bacterial growth inhibition; bacterial viability, absorbance (AddAB counterscreen); shares compounds with AddAB inh; inhibition, % at 11.9 µM; AID 488956; hit rate 35% among 880; in the data active = inhibition above about 25%
RecBCD conf = growth loss of phage-infected V66 E. coli, RecBCD confirmation screen; shares compounds with phage Ecoli inh; E. coli V66 + T4 2- phage, growth OD; inhibition, % at 11.9 µM; hit rate 45% among 890; AID 651982;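 active = mean inhibition over triplicates exceeding the hit threshold derived in the original primary screen, cut at about 11% in these data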
Ecoli viability = counter-screen for RecBCD inhibitors: inhibitors of bacterial viability | shares compounds with phage Ecoli inh | E. coli viability, absorbance (OD) growth | inhibition, % at 11.9 µM | hit rate 29% among 890 | AID 651983; in the data active = inhibition above about 20%;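 note: E. coli strain V66 grown with compound alone and no phage infection; 0% = bacteria with DMSO vehicle only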
AddAB phage OD = growth loss of phage-infected AddAB E. coli, RecBCD counter-screen; shares compounds with phage Ecoli inh; E. coli expressing H. pylori AddAB + T4 phage, OD growth; gene 2 mutant T4, recBCD-deleted host; inhibition, % at 11.9 µM; hit rate 45% among 890;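 active = mean inhibition above the solvent-only control wells' mean plus 3 SD, cut at about 22% in these data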;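 note: higher means less bacterial growth from phage killing when AddAB is blocked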
Starred values were filed as active, the others as inactive; / = no result shown; + = active, no number.

SMILES	E coli growth-1	AddAB inh	phage Ecoli inh	Tat export inh	E coli growth-2	AddAB confirm	RecBCD counter	bact viab count	RecBCD conf	Ecoli viability	AddAB phage OD
CC[C@H]1OC(=O)[C@H](C)[C@@H](O[C@H]2C[C@@](C)(OC)[C@@H](O)[C@H](C)O2)[C@H](C)[C@@H](O[C@@H]2O[C@H](C)C[C@H](N(C)C)[C@H]2O)[C@](C)(O)C[C@@H](C)CN(C)[C@H](C)[C@@H](O)[C@]1(C)O	/	99.8*	100.8*	121.2*	100.9*	99.2*	100.7*	102.1*	102.7*	104.2*	103.8*
Oc1ccccc1N=Nc1nc(-c2ccccc2)c(-c2ccccc2)[nH]1	/	27.6*	20.0*	-4.0	22.2*	21.2*	16.0*	17.6	10.8	15.0	18.9
O=C(CON=Cc1ccc2c(c1)OCO2)Nc1cccc(Br)c1	0.638	/	/	/	/	/	/	/	/	/	/
Cc1ccc(NC(=S)NC(CO)C(O)c2ccc([N+](=O)[O-])cc2)cc1 (configuration not stated)	0.666	-0.3	3.0	-9.5	-2.2	/	/	/	/	/	/
CC(=O)c1c(C)n([O-])c2cc(C)ccc2[n+]1=O	0.541*	23.2*	11.3*	-3.1	24.8*	63.3*	10.0*	55.9*	7.8	9.4	51.8*
O=C(NNC(=O)c1ccccc1O)c1ccc(Cl)c(S(=O)(=O)N2CCc3ccccc32)c1	0.666	19.1*	15.9*	-3.8	14.1*	1.4	8.3*	-0.2	4.2	7.2	8.5
OC(CBr)C(O)C(O)C(O)CBr (configuration not stated)	0.644	/	/	/	/	/	/	/	/	/	/
O=C(N/N=C/c1ccc([N+](=O)[O-])o1)c1ccncc1	/	93.8*	23.4*	/	18.2*	96.9*	19.3*	33.1*	15.6*	19.0	63.8*
O=C(NCc1ccccc1)[C@]1(C(F)(F)F)CC(CCc2ccccc2)CCCO1 (some centres not stated)	0.691	/	/	/	/	/	/	/	/	/	/
CCC1=C(OC(=O)N(CC)CC)N2C(=O)OC(=NCCc3c[nH]c4ccccc34)[C@]2(C)C2C1=CCC1C(=O)N(C)C(=O)C12 (some centres not stated)	0.685	/	/	/	/	/	/	/	/	/	/
O=C(N/N=C/c1ccc([N+](=O)[O-])o1)c1ccc(O)cc1	/	98.1*	23.1*	-29.2	97.2*	96.0*	23.8*	78.2*	17.0*	21.2*	98.2*
Oc1ccc(Cl)cc1Cc1cc(Cl)ccc1O	0.13*	13.3*	13.5*	-0.3	12.1*	6.2	13.9*	2.7	9.1	10.9	7.2
CCn1cc(C(=O)O)c(=O)c2cc(F)c(N3CCN(C(=S)Nc4ccc(OC)cc4)CC3)cc21	0.076*	99.7*	101.1*	72.1*	100.7*	98.9*	99.2*	99.2*	103.9*	104.2*	104.0*
Cc1ccc(C(=O)Oc2ccc(Cl)c3cccnc23)cc1[N+](=O)[O-]	0.633	3.9	-0.1	-2.8	1.5	/	/	/	/	/	/
CC(=O)NC(CC(=O)N(C)Cc1c(F)cccc1Cl)c1ccccc1 (configuration not stated)	0.692	1.5	0.6	5.0	3.3	/	/	/	/	/	/
O=C(O[C@@H]1OC2COC(=O)c3cc(O)c(O)c(O)c3-c3c(cc(O)c(O)c3O)C(=O)O[C@@H]([C@H]1O)[C@@H]2O)c1cc(O)c(O)c(O)c1	/	21.9*	/	-1.3	23.1*	19.8*	14.3*	10.1	/	/	/
O=C(NN1C(=O)c2ccccc2NC1c1ccc([N+](=O)[O-])o1)c1ccc(Br)cc1 (configuration not stated)	0.687	3.1	4.9	-1.6	1.9	/	/	/	/	/	/
CCn1cc(C(=O)Nc2ncccc2O)c(=O)c2cc(F)c(N3CCN(C(=O)c4ccco4)CC3)cc21	0.112*	92.7*	14.6*	-5.4	63.6*	101.8*	4.9*	77.3*	2.5	3.3	85.8*
Cc1cccc(-c2cc(=O)c(C(=O)O)cn2-c2ccc(F)cc2F)c1	0.558	4.2	1.5	6.8	1.0	/	/	/	/	/	/
COC(=O)C(C)NC(=S)N1CCN(c2c(F)cc3c(=O)c(C(=O)O)cn(C4CC4)c3c2OC)CC1C (configuration not stated)	0.0665*	102.8*	99.5*	16.9	101.9*	102.0*	99.6*	101.7*	104.1*	104.4*	103.8*
C/C(=N\Nc1ccc2nncn2n1)c1ccccn1	/	31.0*	31.9*	/	26.6*	22.1*	29.3*	19.2	17.7*	27.4*	21.0
CC(=O)Nc1ccc(NC(=O)CC(C)=NNC(=O)c2cccc3ccccc23)cc1	0.684	/	/	/	/	/	/	/	/	/	/
O=C(N/N=C/c1ccc(O)cc1O)c1ccc(CN2C(=O)c3cccc4cccc2c34)cc1	/	13.6*	22.3*	2.9	24.8*	15.7*	19.9*	10.4	9.1	11.1	15.7
CN1CCN(C(c2ccc(C(F)(F)F)cc2)c2cc(Cl)c3cccnc3c2O)CC1 (configuration not stated)	/	17.5*	24.0*	/	22.6*	13.6*	14.3*	10.5	5.6	6.4	8.8
CCCN1CCN(C(=O)c2cc3c(s2)-c2ccccc2OC3)CC1	0.719	15.0*	7.9	1.3	12.6*	22.5*	7.3*	15.8	/	/	/
SMILES	E coli growth-1	AddAB inh	phage Ecoli inh	Tat export inh	E coli growth-2	AddAB confirm	RecBCD counter	bact viab count	RecBCD conf	Ecoli viability	AddAB phage OD
Cn1c(-c2ccccc2)cc(=O)cc1-c1ccccc1	/	/	1.6	/	/	/	/	/	/	/	/
Nc1nc(=S)c2ncn([C@@H]3O[C@H](CO)[C@@H](O)[C@H]3O)c2[nH]1	/	89.2*	72.1*	-25.0	75.9*	90.8*	63.5*	73.1*	57.4*	74.6*	81.4*
COc1cc(C2Nc3cc(Cl)c(S(N)(=O)=O)cc3S(=O)(=O)N2)cc(OC)c1OC (configuration not stated)	0.753	0.7	3.8	-2.1	4.8	/	/	/	/	/	/
CN(N=Cc1ccncc1)c1cnc2ccccc2n1	0.723	/	/	/	/	/	/	/	/	/	/
Cc1ccc(CNC(=O)C(=O)NCC2OCCN2S(=O)(=O)c2cccs2)cc1 (configuration not stated)	0.727	94.9*	2.3	-5.2	87.4*	2.6	-1.4	-2.2	/	/	/
Nc1ccc2ncccc2c1N	0.664	-1.9	1.7	3.6	-4.8	/	/	/	/	/	/
S=C(NCCCc1ccccc1)Nc1ccccc1	0.683	/	-0.9	-5.2	/	/	/	/	/	/	/
O=C(Nc1cc(Cl)ccc1-n1cncn1)c1ccc([N+](=O)[O-])o1	0.578	99.0*	16.1*	-7.4	32.3*	92.2*	11.7*	56.6*	9.5	12.5	98.4*
Cc1noc(NS(=O)(=O)c2ccc(N/C=C/C(=O)c3ccc(F)cc3)cc2)c1C	0.707	5.7	8.4	-8.4	5.5	/	/	/	/	/	/
On1ccccc1=S	/	+	+	141.8*	75.6*	+	+	98.0*	+	105.1*	+
CC(=NNC(=O)c1nn(C)cc1Br)c1ccncc1	0.68	/	/	/	/	/	/	/	/	/	/
CC(C)C(=O)NC(c1cccc([N+](=O)[O-])c1)c1ccc2cccnc2c1O (configuration not stated)	0.6	18.2*	23.0*	-0.9	22.8*	27.0*	21.8*	21.9	16.4*	20.9*	27.6*
C(=NNc1nc(N2CCCC2)nc(N2CCCC2)n1)c1ccccc1OCc1ccccc1	0.665	/	/	/	/	/	/	/	/	/	/
